Out of some 5,500 compounds screened, about 2,000 (36%) were called active. Not shown: some 18% with an inconclusive outcome. Cut-off read from the data, not from the text of the source: active = normalized growth mostly below about 0.91 (no sharp cut-off); inconclusive = no clear call, values can overlap the other calls; inactive = mostly above about 0.92. The list shows a part of the results.
Experiment: chemical genetic growth profiling, strain panel (AID 1159580);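 note: tested at 20 µM; growth read once vehicle control cultures reached saturation at 30 °C; 1 = growth at the plate median or of vehicle wells; lower values mean less growth of the strain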
Conditions: S. cerevisiae deletion strains, growth OD

Measured: normalized growth

CCCN(CCC)CCc1ccc(O)c(O)c1
inactive: locus YAL040C, strain CLN3, hits give low values 1.03 | locus YCL061C, strain MRC1 (second series), hits give low values 1 | locus YDR363W, strain ESC2, hits give low values 1.04 | locus YER002W, strain NOP16, hits give low values 1.01 | locus YGR078C, strain PAC10, hits give low values 0.992 | locus YMR263W, strain SAP30, hits give low values 0.995 | locus YNL153C, strain GIM3, hits give low values 1 | locus YNL175C, strain NOP13, hits give low values 0.997 | locus YNL197C, strain WHI3, hits give low values 1 | locus YNL224C, strain SQS1, hits give low values 0.994 | locus YNL322C, strain KRE1, hits give low values 1.02 | locus YOR083W, strain WHI5 (second series), hits give low values 1.01 | locus YPL241C, strain CIN2, hits give low values 1

From PubChem BioAssay AID1159580 (chemical genetic matrix, 2015)
